# Laboratory results from PubChem BioAssay (EPA / NIEHS).
# Records with an inconclusive call do not appear. Activity calls are given as the source filed them. The calls were made as follows: active = hit-call score of the fitted dose curve at least 0.9, where 1 is the maximum; inconclusive = response in the unintended direction; inactive = score below 0.9.
# Test system: Sodium/Iodide Symporter (NIS), SLC5A5 (gene 6528)
# Assay: CPHEA_Stoker_NIS_Inhibition_RAIU: CPHEA's Radioactive Iodide Uptake (RAIU) Assay for Sodium/Iodide Symporter (NIS) Inhibition, Stoker and Laws Labs (AID 2283841)
# Method: CPHEA_Stoker_NIS is a cell-based, single-readout assay that uses hNIS-HEK293T-EPA, a novel human kidney cell line expressing human NIS, with measurements taken at 2 hours after chemical dosing in a 96-well plate. This radioactive iodide uptake (RAIU) assay is used to identify inhibitors of NIS-mediated iodide uptake. A parallel cytoxicity assay (Cell Titer Glo, Promega) was also run in the same cell line.CPHEA_Stoker_NIS_Inhibition_RAIU is one of 2 assay components measured from the CPHEA_Stoker_NIS assay. It is designed to make measurements of radioactive substrate uptake to understand transporter function, as detected with 125-i signals by MicroBeta radioactivity plate reader technology.Data from the assay component CPHEA_Stoker_NIS_Inhibition_RAIU was analyzed at the endpoint, CPHEA_Stoker_NIS_Inhibition_RAIU, in the positive analysis fitting direction relative to DMSO as the negative control and baseline of activity. Measures of radioactive substrate uptake for loss-of-signal activity can be used to understand the effects on transporter function at the pathway level as they relate to the sodium-iodide symporter, gene SLC5A5. To generalize the intended target to other relatable targets, this assay endpoint is annotated to the transporter intended target family, where the subfamily is sodium-iodide symporter (NIS).
# hNIS-HEK293T-EPA cells were seeded with a MultiFlo FX dispenser (BioTek, Winooski, VT) into ScintiPlate-96 microplates (Perkin Elmer, Waltham, MA) at a density of 4.0x10^4 cells per well in 200uL growth media and incubated for 40 hours before experimentation. On day of the assay, carrier-free 125I (Perkin-Elmer, Waltham, MA; specific activity: 17.4Ci/mg) was diluted with Hanks' balanced salt solution (Sigma, St. Louis, MO) supplemented with 10mM HEPES (uptake buffer; pH 7.4) at 5uCi/mL (288pg 125I/mL uptake buffer; 2.30nM). The assay was initiated by washing cells twice with 200uL uptake buffer using a 96-well Tecan HydroSpeed plate washer (Tecan, Mannedorf, Switzerland). Uptake buffer (59.7uL) was then added back to each well. Chemical samples (350nL at 200X) were administered using the HDR tool as previously described to achieve a 1X chemical/0.5% final DMSO concentration with subsequent addition of 10uL of 125I dilution (final [125I]: 329pM; 2.88pg/well) for a final reaction volume of 70uL/well. Cells were incubated at room temperature for 2 hours and then washed twice with 200uL ice cold uptake buffer. All uptake buffer was aspirated from wells, plates were sealed, and read on a MicroBeta2 plate reader (Perkin Elmer, Waltham, MA) using a detection protocol to measure CPM corresponding to intracellular 125I concentration. Each chemical concentration (0.001, 0.01, 0.1, 1.0, 10, and 100uM) was assayed in triplicate with three independent biological replicate plates (3 sequential cell passages). Additionally, a concentration response of NaClO4 (0.001, 0.01, 0.1, 1.0, 10, and 100uM) served as a positive control inhibition curve on each RAIU assay plate. DMSO control wells were assayed on each plate as a measure of maximum iodide uptake for normalization and determination of intra- and inter-assay variation. (Toxicol In Vitro, 2017, 40:66-78).
SMILES,outcome,AC50
O=C1c2ccccc2C(=O)N1CCc1noc(-c2ccc(CN3CCCCCC3)s2)n1,inactive,
CN(C)c1ccc(C(=C2C=CC(=[N+](C)C)C=C2)c2ccc(N(C)C)cc2)cc1,,17.4 µM (active)
O=C(O)Cc1cc(I)c(Oc2ccc(O)c(I)c2)c(I)c1,,88.5 µM (active)
Cc1c2ccccc2c(C)c2c1ccc1ccccc12,inactive,
NC(=O)c1nc(-c2cccc(-c3cc(F)ccc3OCC(F)(F)C(F)(F)F)c2)n[nH]1,,50 µM (active)
Clc1ccccc1C(c1ccccc1)(c1ccccc1)n1ccnc1,,50 µM (active)
CN1C(=O)N(c2ccccc2Br)Cc2cnc(Nc3ccc4c(c3)OCC(CO)O4)nc21 (stereo not given),inactive,
CCN(CC)C(=O)c1cc(S(=O)(=O)Cc2ccccc2)c(N2CCC(c3ccccc3)CC2)cc1N(CC)CCN(C)C,inactive,
CCOC(=O)O[C@H](C)OC(=O)c1ccc2c(c1)cc(C(=O)NC1CCN(C(C)C)CC1)n2Cc1cc(-c2ccc(Cl)s2)on1,inactive,
NCc1cccc(C2CCN(C(=O)c3ccc(C#Cc4ccccc4F)o3)CC2)c1,inactive,
CCCCCCCCOC(=O)c1cc(O)c(O)c(O)c1,inactive,
CC/C(=C(/CC)c1ccc(O)cc1)c1ccc(O)cc1,inactive,
CC(=O)N1CCN(c2ccc(OC[C@H]3CO[C@](Cn4ccnc4)(c4ccc(Cl)cc4Cl)O3)cc2)CC1,,50 µM (active)
O=c1[nH]sc2ccccc12,inactive,
Clc1cc(Cl)c2c(c1)N=C1CCCCCN1C2,inactive,
Cc1cc2c(cc1C(F)(F)F)N(C(=O)Nc1ccc(Oc3cccnc3C)nc1)CC2,inactive,
CC(C)(C)c1csc(-c2cc3cc(OCc4ccccc4CC(=O)O)ccc3o2)n1,,50 µM (active)
OC12N=C(c3ccccc3)SC1Cc1cc(Cl)ccc12 (stereo not given),inactive,
CN(C[C@@H](CC[N+]12CCC(C3CCCCC3)(CC1)CC2)c1ccc(Cl)c(Cl)c1)C(=O)c1cc(C(F)(F)F)cc(C(F)(F)F)c1,,66.3 µM (active)
O=C(Nc1ccc(Cl)cc1)Nc1ccc(Cl)c(Cl)c1,inactive,
CCCCCCCCCCCC[N+](C)(C)C,inactive,
CC(C)(c1cc(Br)c(O)c(Br)c1)c1cc(Br)c(O)c(Br)c1,,82.4 µM (active)
COc1cc(C(=O)NC2CCN(C)CC2)ccc1Nc1ncc2c(n1)N(C1CCCC1)CC(F)(F)C(=O)N2C,inactive,
CN(C)C(=O)C1(N2CCCCC2)CCN(CC[C@@]2(c3ccc(Cl)c(Cl)c3)CN(C(=O)c3ccccc3)CCO2)CC1,inactive,
CC(C)(C)c1cc(/C=C2\SC(N)=NC2=O)cc(C(C)(C)C)c1O,inactive,
